Assay results reported in PubChem BioAssay AID493166 (National Center for Advancing Translational Sciences (NCATS), 2011).
Calls of active or inactive are those of the source. Where a call stands in place of a potency, no number is given. Calls follow the shape of the dose curve; as a rule, active = well fitted curve in the direction sought with a large enough effect; inactive = no such curve, though single readings can be large or run the other way.

Assay: Retest of LOPAC molecules that induce DNA re-replication in MCF 10A normal breast cells.
Conditions: MCF 10A DNA re-replication, Hoechst nuclear intensity, 48 h; series mostly up to 45.1 µM
Text: NIH Molecular Libraries Probe Production Network [MLPCN] NIH Chemical Genomics Center [NCGC] MLPCN Grant: Fast Track K99 CA136555 Assay Provider: Melvin DePamphilis, NICHD, NIH Assay Overview Eukaryotic cells normally restrict genome duplication to once per cell division. When this process is aberrant, DNA re-replication occurs when cells reinitiate DNA replication before the first round of replication is complete. DNA re-replication induces the DNA damage response, arrests cell proliferation, and triggers apoptosis. The cell cycle components cyclin A, Cdt-1, Cdc6 and geminin are critical regulators of this process and their misregulation results in DNA re-replication in normal and cancer cells. To identify compounds that induce re-replication in normal cells, an image-based assay was used to measure DNA content of nuclei, as detected by the fluorescent DNA binding dye, Hoechst. Cell nuclei were imaged by a fluorescence scanning plate imager and compounds that induce DNA re-replication were identified by the increase of nuclei with elevated fluorescence intensity.
Assay Protocol Summary For screening, 250 cells in 5 uL/well were dispensed into black clear 1536-well plates (Aurora) using a solenoid-based dispenser. Following transfer of 23 nL compound or DMSO vehicle by a pin tool, the plates were incubated 48 hr at 37 C and 5% CO2. After addition of 1 uL/well Hoescht stain, the plates were incubated 40 min at 37 C, 5% CO2 and total intensity of fluorescent objects (nuclei) were enumerated by an Acumen Explorer Ex3 (TTP LabTech) fluorescence scanning plate imager (405 nm excitation, 500-530 nm emission). Keywords: NIH Roadmap, MLPCN, MLI, MLSMR, qHTS, NCGC, DNA replication, cancer

Compound	Potency
C=C(C)[C@H]1Cc2c(ccc3c2O[C@@H]2COc4cc(OC)c(OC)cc4[C@@H]2C3=O)O1	755 nM (active)
COc1cc2c(c(OC)c1OC)-c1ccc(OC)c(=O)cc1[C@@H](NC(C)=O)CC2	inactive
CC(C)NP(=O)(NC(C)C)OP(=O)(NC(C)C)NC(C)C	inactive
